# Compound activity as filed in PubChem.
# Compounds with a hit are over-represented: about 2.9% of the library has one in this group of screens.
# a7 integrin act: activators of alpha7 integrin expression for muscular dystrophy; alpha7betagal myoblasts, beta-gal FDG fluorescence, 48 h; Potency, µM (series often up to 38.3 µM), for inactives: at the highest dose activation, hits mostly activators; hit rate 0.064% among 350,000;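 also: potency is read from the fitted curve at half-maximal effect; 100% = response of the positive control SU9516; nearly all actives have a fitted effect of over 60% in size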
#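 Alpha7betagal+/- myoblasts (passage 13) were plated 16-24 hr, then exposed to compounds (1:260 dilution of DMSO stock) for 48 hours at 37C. After MPER lysis, β-galactosidase reporter activity was read as FDG fluorescence (ex 480/em 540) after 30 minutes.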
# D3 ag: activates the human D3 dopamine receptor. AID 652048. max activation, %. hit rate 0.58% among 410,000. D3R DiscoveRx beta-arrestin cells, luminescence, 90 min. P35462; in the data active = max activation above about 30%; also: 0% is about no effect
#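 Agonist-mode cell screen: cells plated at 1500/well and incubated overnight at 37 °C, then exposed to library compounds for 90 min at 37 °C. Detection reagent was added for 30–60 min at room temperature, and luminescence was read.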
# DRD3 antagonist: D3 dopamine receptor (human) antagonism. P35462. D3R cells, DiscoveRx beta-arrestin luminescence, antagonist mode; stronger effect = lower value. max response, negative = inhibition, %. hit rate 2.5% among 360,000. AID 652054; in the data active = max response below about -50%; inconclusive = no clear call, values can overlap the other calls; also: % is scaled to controls: 0 for no effect and ±100 for the full control effect
#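 Cells plated overnight at 1500 cells/well, then exposed to library compounds with dopamine controls for 90 minutes at 37 degrees C. DiscoveRx reagent added for 30–60 minutes at room temperature; luminescence read, quantitative HTS format.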
# IDH1 R132H inh: inhibitors of human mutant IDH1 R132H. O75874. IDH1-R132H enzyme, NADPH consumption, diaphorase/resazurin fluorescence. Potency, µM (series often up to 76.6 µM), for inactives: at the top dose activity change, negative = inhibition, hits mostly inhibitors. hit rate 0.093% among 390,000; also: potency is read from the fitted curve at half-maximal effect; % is scaled to controls: 0 for no effect and ±100 for the full control effect; nearly all actives have a fitted effect of over 65% in size
#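 IDH1-R132H (0.5 ug/mL dispensed) in pH 7.5 Tris buffer was preincubated 30 min with compound, then given a substrate mix of 0.016 mM NADPH and 2 mM alpha-KG for 80 min at room temperature; remaining NADPH was read by diaphorase/resazurin fluorescence.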
# B2AR arrestin: beta2AR (human) beta-arrestin recruitment activity; beta-arrestin recruitment to beta2AR, cell-based reporter; Potency, µM (top dose mostly 46.1 µM), inactives show at the highest dose activation, actives largely listed as activators; AID 492947; hit rate 0.02% among 330,000;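 also: potency is read from the fitted curve at half-maximal effect; 0% = DMSO controls and full agonism = EC100 isoproterenol or metaproterenol; nearly all actives have a fitted effect of over 65% in size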
# Target sequence (P07550 whole entry, looked up): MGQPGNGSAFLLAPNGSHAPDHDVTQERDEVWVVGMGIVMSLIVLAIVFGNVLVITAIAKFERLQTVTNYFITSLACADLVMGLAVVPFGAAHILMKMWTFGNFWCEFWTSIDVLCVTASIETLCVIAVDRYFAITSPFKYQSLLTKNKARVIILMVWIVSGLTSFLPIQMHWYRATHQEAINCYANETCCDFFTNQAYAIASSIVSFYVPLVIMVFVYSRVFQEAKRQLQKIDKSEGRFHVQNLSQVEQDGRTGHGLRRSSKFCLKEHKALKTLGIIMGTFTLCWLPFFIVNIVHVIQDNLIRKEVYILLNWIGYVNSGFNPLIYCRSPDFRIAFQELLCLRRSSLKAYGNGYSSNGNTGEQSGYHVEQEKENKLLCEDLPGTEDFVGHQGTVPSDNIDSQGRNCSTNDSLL
# The depositor's hits bear a star; ? = inconclusive; / = no result shown; ! = not active in a repeat; [ ] = dose if it differs, or a comment. Unless noted, calls follow the shape of the dose curve; as a rule, active = well fitted curve in the direction sought with a large enough effect; inconclusive = small, poorly fitted or top-dose-only effect, or another doubt; inactive = no such curve, though single readings can be large; an effect the other way counts as inactive or inconclusive.
SMILES,a7 integrin act,D3 ag,DRD3 antagonist,IDH1 R132H inh,B2AR arrestin
Cc1ccc(C)c(CSC2=NCCN2C(=O)Cc2ccc([N+](=O)[O-])cc2)c1,9%,-8,-61*,-1%,-1%
O=C(CN1CCC(C(=O)c2ccc(F)cc2)CC1)NCc1ccccc1F,-9%,-25,-79*,6%,0%
O=C(C[n+]1cc(-c2ccc(Cl)cc2)n2c1CCCCC2)c1ccccc1,-20%,-30,-63*,5%,0%
CC(=O)Nc1ccc(S(=O)(=O)Nc2ccc(Cc3ccncc3)cc2)cc1,23%,6,-18,2%,0%
CCOC(=O)C1CCN(Cc2cccc(Oc3ccc(Cl)cc3)c2)CC1,-59%,6,?,0%,0%
CCOC(=O)c1sc2ccccc2c1S(=O)(=O)Nc1ccc(N(C)C)cc1,/,2,/,25%,/
C/C=C/c1cc(CN2CCN(c3ccc(OC)cc3)CC2)c(O)c(OC)c1,-12%,-24,?,-8%,-1%
CCOc1ccc(-c2nnc(NC(=O)C3CCCC3)o2)cc1,-30%,-6,-105*,4%,0%
CCN1CCN(C(=O)c2ccc3c(=O)n(CCc4ccccc4)c(=O)[nH]c3c2)CC1,0%,-2,-2,3%,0%
CCC(CC)C(=O)Nc1c(C(=O)N2CCN(c3ccccc3)CC2)oc2ccccc12,13µM*,-5,-7,-3%,-1%
COc1ccc(S(=O)(=O)N2CCNC(=O)CC2)cc1,-16%,-3,-18,-2%,0%
CN1CCCN(C(c2ccccc2)c2ccc(Cl)cc2)CC1 (configuration not stated),/,-85,-113*,12%,0%
COc1ccc(NC(=O)NCCCN2CCN(c3cc(C)ccc3C)CC2)cc1,-56%,-6,-108*,2%,0%
CCOC(=O)c1cn(CC(=O)Nc2ccccc2C(=O)OCC)nn1,-3%,-6,-72*,3%,-1%
Cc1ccc(-n2c(SCc3ccccc3F)nc3[nH]ncc3c2=O)cc1Cl,/,4,/,-23%,/
O=C(O)c1ccc(N=Nc2c(O)ccc3ncccc23)cc1,19%,-8,-75*,0%,0%
CC(C)C[C@@H]1NC(=O)[C@H](C(C)C)NC(=O)c2cc([N+](=O)[O-])cc(I)c2OCC[C@@H](C(N)=O)NC1=O,23%,-20,-53*,-7%,-2%
CCOC(=O)N1CCN(Cc2cc(Cl)c3cccnc3c2O)CC1,-54%,-11,-55*,-1%,53%
O=C(C1=C[C@@H](c2csc3ccccc23)C[C@@H](OCc2ccc(CO)cc2)O1)N1CCN(Cc2ccc3c(c2)OCO3)CC1,-13%,-18,?,-2%[38.3 µM],0%
CCc1ccc(C(=O)NC2=NC(c3cc(OC)ccc3OC)CC(=O)N2)cc1 (configuration not stated),/,6,/,-7%,/
N#Cc1ccc(NC(=O)C2Cc3ccccc3CN2S(=O)(=O)c2ccc(F)cc2)cc1 (configuration not stated),/,0,/,/,/
Cc1ccc(Nc2c(F)cccc2Cl)c(CC(=O)O)c1,/,-2,/,/,/
CC(=O)Oc1ccc(N2C(=O)c3cccc4c([N+](=O)[O-])ccc(c34)C2=O)cc1,-66%,-14,-100*,-1%,-1%
COc1ccc(-c2nc(C)c(CCNC(=O)c3ccc(F)c(F)c3)s2)cc1,/,4,/,2%,/
COc1ccc(NC(=O)Cn2c(SCc3ccc(F)cc3)nc3cccnc32)c(OC)c1,/,18,/,-15%,/
SMILES,a7 integrin act,D3 ag,DRD3 antagonist,IDH1 R132H inh,B2AR arrestin
COc1cc(CN2CCC(C(=O)NC(c3ccc(F)cc3)c3ncccc3C)CC2)cc(OC)c1 (configuration not stated),/,-20,0,/,/
COc1ccc(C(CCN2CCOCC2)c2c(OC)cc(OC)c3ccc(=O)oc23)cc1 (configuration not stated),26%,-32,-16,2%,0%
CC(=O)c1nc(N2C(=O)CC(Cc3cccc(C)c3)C2=O)sc1C (configuration not stated),14%,8,-55*,3%,-1%
CCN(CC)CCOc1ccc(-c2nc3cc(Cl)ccc3s2)cc1,/,-12,/,/,/
COc1ccccc1NS(=O)(=O)c1cc(C(=O)NC2CCN(Cc3ccccc3)CC2)ccc1C,-34%,-15,-92*,2%,/
CCOCCCNCc1c(Cl)cccc1Cl,?,-6,?,2%,0%
COC(=O)CC1Oc2ccc(F)cc2-n2cc(-c3ccc(Cl)cc3)nc21 (configuration not stated),/,-16,/,29%,/
COc1ccc(CN2CCC(C(=O)NC(C)c3cccc4ccccc34)CC2)cc1 (configuration not stated),/,-10,?,/,/
CC(C)(C)c1ccc(/C=C(\c2nc3ccccc3[nH]2)S(=O)(=O)c2ccccc2)cc1,-56%,-10,-66*,8%,/
COc1ccccc1Cc1c(-c2ccco2)nc2c(C)cc(Br)cn12,/,-16,-92*,/,/
CC1=C(C(=O)Nc2cccc(C(F)(F)F)c2)C2(CCCCC2)OC1=O,/,-5,/,/,/
CCOc1ccc(OCCC(=O)Nc2ccccc2C(=O)NC2CC2)cc1,15%,1,-2,-6%,/
COc1cc(NC(=O)CC2C(=O)N(c3cccc(C)c3)C(=O)N2Cc2ccc(F)cc2)cc(OC)c1 (configuration not stated),/,0,/,19%,/
O=C(CN1C(=O)COc2ccccc21)NCCCN1CCc2ccccc2C1,5%,-21,-77*,6%,0%
CC(O)(c1cccc(F)c1)c1nc(-c2cccc(C(F)(F)F)c2)cs1 (configuration not stated),/,-16,-53*,/,/
COc1ccc(-n2nc3cc(C)c(NC(=O)CC(C)C)cc3n2)cc1,/,/,/,/,0%
O=C(C1=C[C@H](c2ccc(C(F)(F)F)cc2)C[C@H](OCc2ccc(CO)cc2)O1)N1CCCCCCC1,-24%,0,-72*,-3%[38.3 µM],0%
CN(C)[C@@H]1CCC[C@H]1OC(=O)C(c1ccccc1)c1ccccc1,25%,-10,-53*,1%,0%
CCOc1ccc(-c2nonc2NC(=O)c2ccc(C)cc2)cc1OCC,/,-10,/,16%,/
COc1ccc(C(CCN2CCCC(C)C2)c2c(OC)cc(OC)c3c(C)cc(=O)oc23)cc1 (configuration not stated),-27%,-67,-89*,-7%,1%
CC[C@@H](CO)NCCN[C@@H](CC)CO,/,2,/,/,/
C=CCn1c(O)c(C2=c3ccccc3=NC2=O)c2ccccc21,-55%,-24,-65*,1%,-1%
